Paper PMC7862700, “An all-to-all approach to the identification of sequence-specific readers for epigenetic DNA modifications on cytosine”

Assays:
Assay in all cases: DAPPL (digital affinity profiling via proximity ligation, sequencing); 10 mM Tris-HCl pH 7.5, 50 mM NaCl, 1 mM DTT, 4% glycerol, room temperature, 30 min; GST-TFs on glutathione beads, 16-mer random dsDNA library, 0.1% formaldehyde crosslink after washing; high values mean tight binding
Conditions in all cases: protein: recombinant; tags: N-terminal GST; dsDNA, one strand shown
ERF = target: T1, ERF (Homo sapiens, UniProt P50548 1-548)
T1 sequence: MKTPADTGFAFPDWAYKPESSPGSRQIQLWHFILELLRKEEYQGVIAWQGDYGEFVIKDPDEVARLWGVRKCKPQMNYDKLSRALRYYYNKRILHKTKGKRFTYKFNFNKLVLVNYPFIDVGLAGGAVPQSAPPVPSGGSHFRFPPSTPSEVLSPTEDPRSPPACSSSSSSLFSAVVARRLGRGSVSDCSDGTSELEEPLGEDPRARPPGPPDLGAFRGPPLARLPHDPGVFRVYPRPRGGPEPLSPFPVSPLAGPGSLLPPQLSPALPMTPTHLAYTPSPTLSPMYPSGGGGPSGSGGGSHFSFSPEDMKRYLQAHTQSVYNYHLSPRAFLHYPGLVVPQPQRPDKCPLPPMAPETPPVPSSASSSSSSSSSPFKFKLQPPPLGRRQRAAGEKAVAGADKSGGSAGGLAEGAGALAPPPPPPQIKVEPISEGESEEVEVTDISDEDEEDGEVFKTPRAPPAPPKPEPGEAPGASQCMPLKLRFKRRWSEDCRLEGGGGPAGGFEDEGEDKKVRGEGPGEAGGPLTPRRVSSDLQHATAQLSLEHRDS
How it was run: (§1)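 Yeast served to express human transcription factors as GST fusions, which were then captured on glutathione beads and labelled with DNA barcodes. Pooled with a tag-only sample, they were incubated with 200 nmole of a 16-mer random double-stranded DNA library for 30 min at room temperature in Tris/NaCl/DTT/glycerol buffer, washed, crosslinked with 0.1% formaldehyde, ligated by proximity, amplified by PCR and sequenced. Dividing each hexamer's read frequency for a factor by its frequency for the tag-only sample gives the binding signal.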

ETV3L = target: T2, ETV3L (Homo sapiens, UniProt Q6ZN32 1-361)
T2 sequence: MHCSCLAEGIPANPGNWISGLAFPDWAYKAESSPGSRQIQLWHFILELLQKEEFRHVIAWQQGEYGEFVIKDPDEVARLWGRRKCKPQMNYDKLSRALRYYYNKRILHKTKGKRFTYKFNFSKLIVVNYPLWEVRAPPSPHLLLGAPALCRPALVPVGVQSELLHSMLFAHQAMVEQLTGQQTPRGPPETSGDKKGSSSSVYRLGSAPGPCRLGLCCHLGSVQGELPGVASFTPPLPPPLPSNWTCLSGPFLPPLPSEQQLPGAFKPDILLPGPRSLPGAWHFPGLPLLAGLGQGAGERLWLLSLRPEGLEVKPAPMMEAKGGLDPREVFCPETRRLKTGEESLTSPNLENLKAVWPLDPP
How it was run: as §1

ETS2 = target: T3, ETS2 (Homo sapiens, UniProt P15036 1-469)
T3 sequence: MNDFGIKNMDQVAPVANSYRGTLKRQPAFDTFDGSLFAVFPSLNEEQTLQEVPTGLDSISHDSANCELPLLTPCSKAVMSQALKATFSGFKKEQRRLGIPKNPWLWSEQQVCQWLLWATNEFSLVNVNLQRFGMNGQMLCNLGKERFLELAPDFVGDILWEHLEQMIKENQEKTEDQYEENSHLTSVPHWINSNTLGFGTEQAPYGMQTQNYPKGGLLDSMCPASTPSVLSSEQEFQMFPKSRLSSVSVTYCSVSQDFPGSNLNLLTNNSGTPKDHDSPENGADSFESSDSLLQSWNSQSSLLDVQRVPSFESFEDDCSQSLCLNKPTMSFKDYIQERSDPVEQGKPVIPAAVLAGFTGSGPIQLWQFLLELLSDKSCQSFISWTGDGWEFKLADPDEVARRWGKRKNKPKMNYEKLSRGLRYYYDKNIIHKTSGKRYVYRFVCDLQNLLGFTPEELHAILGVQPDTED
How it was run: as §1

SPDEF = target: T4, SPDEF (Homo sapiens, UniProt O95238 1-335)
T4 sequence: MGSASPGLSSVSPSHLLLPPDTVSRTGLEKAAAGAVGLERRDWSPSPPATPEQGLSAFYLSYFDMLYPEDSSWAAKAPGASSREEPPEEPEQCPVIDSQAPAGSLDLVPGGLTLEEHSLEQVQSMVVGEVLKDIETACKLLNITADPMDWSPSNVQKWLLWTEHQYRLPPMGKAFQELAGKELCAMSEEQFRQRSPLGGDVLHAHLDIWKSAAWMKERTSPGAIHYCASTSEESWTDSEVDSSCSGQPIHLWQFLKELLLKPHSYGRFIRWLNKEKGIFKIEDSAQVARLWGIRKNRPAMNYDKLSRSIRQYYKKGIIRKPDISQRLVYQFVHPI
How it was run: as §1

ETV7 = target: T5, ETV7 (Homo sapiens, UniProt Q9Y603 1-341)
T5 sequence: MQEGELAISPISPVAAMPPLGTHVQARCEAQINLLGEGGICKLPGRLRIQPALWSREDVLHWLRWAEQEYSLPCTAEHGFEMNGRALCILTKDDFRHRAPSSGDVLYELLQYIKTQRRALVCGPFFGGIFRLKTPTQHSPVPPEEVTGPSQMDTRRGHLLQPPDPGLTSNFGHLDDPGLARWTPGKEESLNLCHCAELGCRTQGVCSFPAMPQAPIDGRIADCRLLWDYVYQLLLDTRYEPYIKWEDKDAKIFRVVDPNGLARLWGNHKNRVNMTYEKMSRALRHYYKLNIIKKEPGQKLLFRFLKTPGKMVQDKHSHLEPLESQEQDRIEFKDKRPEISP
How it was run: as §1

ELF5 = target: T6, ELF5 (Homo sapiens, UniProt Q9UKW6-2 1-255)
T6 sequence: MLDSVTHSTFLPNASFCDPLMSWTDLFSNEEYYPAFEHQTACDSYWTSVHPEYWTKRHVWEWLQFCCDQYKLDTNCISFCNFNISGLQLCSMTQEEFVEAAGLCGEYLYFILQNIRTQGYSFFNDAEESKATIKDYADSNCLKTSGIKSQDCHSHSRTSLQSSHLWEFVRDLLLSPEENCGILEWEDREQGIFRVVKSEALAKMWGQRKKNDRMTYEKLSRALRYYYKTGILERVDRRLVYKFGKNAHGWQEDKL
How it was run: as §1

ETV3 = target: T7, ETV3 (Homo sapiens, UniProt P41162-2 1-143)
T7 sequence: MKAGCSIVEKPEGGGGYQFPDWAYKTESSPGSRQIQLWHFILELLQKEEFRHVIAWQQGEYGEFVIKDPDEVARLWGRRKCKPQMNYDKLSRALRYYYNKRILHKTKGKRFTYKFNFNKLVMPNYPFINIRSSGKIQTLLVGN
How it was run: as §1

ETV6 = ETV6 (Homo sapiens, UniProt P41212 1-452)
Sequence of ETV6 (P41212 whole entry): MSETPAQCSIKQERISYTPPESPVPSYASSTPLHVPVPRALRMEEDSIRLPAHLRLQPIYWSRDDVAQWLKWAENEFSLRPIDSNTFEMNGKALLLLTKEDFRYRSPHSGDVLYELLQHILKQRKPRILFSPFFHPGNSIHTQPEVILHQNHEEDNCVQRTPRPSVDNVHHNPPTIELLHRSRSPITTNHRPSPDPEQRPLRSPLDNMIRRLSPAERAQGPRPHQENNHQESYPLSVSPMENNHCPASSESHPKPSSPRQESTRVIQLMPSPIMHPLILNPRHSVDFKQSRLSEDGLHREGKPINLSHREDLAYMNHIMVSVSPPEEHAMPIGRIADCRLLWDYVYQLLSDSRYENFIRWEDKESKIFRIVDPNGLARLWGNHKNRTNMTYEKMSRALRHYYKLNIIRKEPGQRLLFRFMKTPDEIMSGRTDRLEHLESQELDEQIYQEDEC
How it was run: as §1

TATCGA
binding signal (ERF): 1.38 fold enrichment (6-mer frequency, TF over GST control) | binding signal (ETV3L): 1.41 fold enrichment (6-mer frequency, TF over GST control) | binding signal (ETS2): 1.44 fold enrichment (6-mer frequency, TF over GST control) | binding signal (SPDEF): 1.34 fold enrichment (6-mer frequency, TF over GST control) | binding signal (ETV7): 1.32 fold enrichment (6-mer frequency, TF over GST control) | binding signal (ELF5): 1.18 fold enrichment (6-mer frequency, TF over GST control) | binding signal (ETV3): 1.25 fold enrichment (6-mer frequency, TF over GST control) | binding signal (ETV6): 1.35 fold enrichment (6-mer frequency, TF over GST control)

CTCTTC
binding signal (ERF): 1.62 fold enrichment (6-mer frequency, TF over GST control) | binding signal (ETV3L): 1.89 fold enrichment (6-mer frequency, TF over GST control) | binding signal (ETS2): 1.65 fold enrichment (6-mer frequency, TF over GST control) | binding signal (SPDEF): 1.59 fold enrichment (6-mer frequency, TF over GST control) | binding signal (ETV7): 1.56 fold enrichment (6-mer frequency, TF over GST control) | binding signal (ELF5): 2.07 fold enrichment (6-mer frequency, TF over GST control) | binding signal (ETV3): 1.75 fold enrichment (6-mer frequency, TF over GST control) | binding signal (ETV6): 1.84 fold enrichment (6-mer frequency, TF over GST control)

GGCTCA
binding signal (ERF): 1.3 fold enrichment (6-mer frequency, TF over GST control) | binding signal (ETV3L): 1.33 fold enrichment (6-mer frequency, TF over GST control) | binding signal (ETS2): 1.19 fold enrichment (6-mer frequency, TF over GST control) | binding signal (SPDEF): 1.15 fold enrichment (6-mer frequency, TF over GST control) | binding signal (ETV7): 1.15 fold enrichment (6-mer frequency, TF over GST control) | binding signal (ELF5): 1.14 fold enrichment (6-mer frequency, TF over GST control) | binding signal (ETV3): 1.23 fold enrichment (6-mer frequency, TF over GST control) | binding signal (ETV6): 1.26 fold enrichment (6-mer frequency, TF over GST control)

CTACAT
binding signal (ERF): 1.66 fold enrichment (6-mer frequency, TF over GST control) | binding signal (ETV3L): 1.41 fold enrichment (6-mer frequency, TF over GST control) | binding signal (ETS2): 1.43 fold enrichment (6-mer frequency, TF over GST control) | binding signal (SPDEF): 1.5 fold enrichment (6-mer frequency, TF over GST control) | binding signal (ETV7): 1.32 fold enrichment (6-mer frequency, TF over GST control) | binding signal (ELF5): 1.53 fold enrichment (6-mer frequency, TF over GST control) | binding signal (ETV3): 1.44 fold enrichment (6-mer frequency, TF over GST control) | binding signal (ETV6): 1.43 fold enrichment (6-mer frequency, TF over GST control)

TTTGCA
binding signal (ERF): 1.13 fold enrichment (6-mer frequency, TF over GST control) | binding signal (ETV3L): 1.31 fold enrichment (6-mer frequency, TF over GST control) | binding signal (ETS2): 1.14 fold enrichment (6-mer frequency, TF over GST control) | binding signal (SPDEF): 1.23 fold enrichment (6-mer frequency, TF over GST control) | binding signal (ETV7): 1.21 fold enrichment (6-mer frequency, TF over GST control) | binding signal (ELF5): 1.24 fold enrichment (6-mer frequency, TF over GST control) | binding signal (ETV3): 1.26 fold enrichment (6-mer frequency, TF over GST control) | binding signal (ETV6): 1.32 fold enrichment (6-mer frequency, TF over GST control)

CTGCTC
binding signal (ERF): 1.29 fold enrichment (6-mer frequency, TF over GST control) | binding signal (ETV3L): 1.43 fold enrichment (6-mer frequency, TF over GST control) | binding signal (ETS2): 1.28 fold enrichment (6-mer frequency, TF over GST control) | binding signal (SPDEF): 1.26 fold enrichment (6-mer frequency, TF over GST control) | binding signal (ETV7): 1.29 fold enrichment (6-mer frequency, TF over GST control) | binding signal (ELF5): 1.29 fold enrichment (6-mer frequency, TF over GST control) | binding signal (ETV3): 1.22 fold enrichment (6-mer frequency, TF over GST control) | binding signal (ETV6): 1.16 fold enrichment (6-mer frequency, TF over GST control)

AACAAC
binding signal (ERF): 1.35 fold enrichment (6-mer frequency, TF over GST control) | binding signal (ETV3L): 1.25 fold enrichment (6-mer frequency, TF over GST control) | binding signal (ETS2): 1.33 fold enrichment (6-mer frequency, TF over GST control) | binding signal (SPDEF): 1.27 fold enrichment (6-mer frequency, TF over GST control) | binding signal (ETV7): 1.3 fold enrichment (6-mer frequency, TF over GST control) | binding signal (ELF5): 1.28 fold enrichment (6-mer frequency, TF over GST control) | binding signal (ETV3): 1.37 fold enrichment (6-mer frequency, TF over GST control) | binding signal (ETV6): 1.35 fold enrichment (6-mer frequency, TF over GST control)

AAACTC
binding signal (ERF): 1.24 fold enrichment (6-mer frequency, TF over GST control) | binding signal (ETV3L): 1.17 fold enrichment (6-mer frequency, TF over GST control) | binding signal (ETS2): 1.19 fold enrichment (6-mer frequency, TF over GST control) | binding signal (SPDEF): 1.07 fold enrichment (6-mer frequency, TF over GST control) | binding signal (ETV7): 1.24 fold enrichment (6-mer frequency, TF over GST control) | binding signal (ELF5): 1.21 fold enrichment (6-mer frequency, TF over GST control) | binding signal (ETV3): 1.15 fold enrichment (6-mer frequency, TF over GST control) | binding signal (ETV6): 1.25 fold enrichment (6-mer frequency, TF over GST control)

ATACCT
binding signal (ERF): 1.12 fold enrichment (6-mer frequency, TF over GST control) | binding signal (ETV3L): 1.09 fold enrichment (6-mer frequency, TF over GST control) | binding signal (ETS2): 1.16 fold enrichment (6-mer frequency, TF over GST control) | binding signal (SPDEF): 1.04 fold enrichment (6-mer frequency, TF over GST control) | binding signal (ETV7): 1.18 fold enrichment (6-mer frequency, TF over GST control) | binding signal (ELF5): 1.04 fold enrichment (6-mer frequency, TF over GST control) | binding signal (ETV3): 1.11 fold enrichment (6-mer frequency, TF over GST control) | binding signal (ETV6): 1.07 fold enrichment (6-mer frequency, TF over GST control)
